Only some compounds are listed: those with a hit (about 4.3% of all), similar ones and a draw of the others.
BoNT A protease = BoNT A light chain protease inhibition. multiplex microsphere protease substrate cleavage, flow cytometry. actives 0.17% (n = 360,000). inhibition, % at 10 µM
MazEF act = increases E. coli MazEF RNase cleavage of RNA. actives 0.32% (n = 350,000). AID 504720. P0AE70. activation, % at 20 µM. FAM/BHQ RNA-DNA oligo cleavage fluorescence, 5 h; in the data active = activation above about 50%
Anthrax LF inh2 = inhibitors of Bacillus anthracis lethal factor protease. P15917. multiplex microsphere protease cleavage assay, LF. inhibition, % at 10 µM. actives 0.12% (n = 360,000). AID 588501
Target sequence (P15917 whole entry, looked up): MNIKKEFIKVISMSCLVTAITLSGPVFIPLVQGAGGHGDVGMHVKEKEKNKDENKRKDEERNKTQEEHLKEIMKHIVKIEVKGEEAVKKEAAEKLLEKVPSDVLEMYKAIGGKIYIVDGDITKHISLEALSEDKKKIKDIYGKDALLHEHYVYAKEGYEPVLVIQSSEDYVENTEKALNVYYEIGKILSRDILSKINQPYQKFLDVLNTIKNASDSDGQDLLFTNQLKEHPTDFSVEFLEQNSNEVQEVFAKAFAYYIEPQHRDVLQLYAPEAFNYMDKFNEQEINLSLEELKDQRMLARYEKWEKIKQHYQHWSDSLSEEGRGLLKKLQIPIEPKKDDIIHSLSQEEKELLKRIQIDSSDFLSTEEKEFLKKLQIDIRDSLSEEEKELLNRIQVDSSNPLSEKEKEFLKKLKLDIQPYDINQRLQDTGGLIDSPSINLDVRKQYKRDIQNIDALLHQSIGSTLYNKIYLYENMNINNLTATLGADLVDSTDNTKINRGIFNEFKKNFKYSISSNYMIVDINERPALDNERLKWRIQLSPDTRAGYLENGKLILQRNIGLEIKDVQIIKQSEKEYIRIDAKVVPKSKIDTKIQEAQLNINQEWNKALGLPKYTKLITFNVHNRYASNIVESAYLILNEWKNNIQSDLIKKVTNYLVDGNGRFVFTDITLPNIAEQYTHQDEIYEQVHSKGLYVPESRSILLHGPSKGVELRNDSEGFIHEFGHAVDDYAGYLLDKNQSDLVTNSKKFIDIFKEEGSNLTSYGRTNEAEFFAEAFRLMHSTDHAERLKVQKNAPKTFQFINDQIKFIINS
BoNT-F LC inh = BoNT F light chain protease inhibition; Multiplex microsphere protease cleavage assay, flow cytometry; inhibition, % at 10 µM; actives 0.22% (n = 360,000); AID 588497; in the data active = inhibition above about 35%, passing the limit was not always enough; inconclusive = no clear call, values can overlap the other calls
Autofluor counter = compound fluorescence in toxin protease inhibitor counterscreen | actives 3.1% (n = 360,000) | fluorescence intensity (test concentration not listed) | compound autofluorescence counterscreen, microsphere flow cytometry; hits give high values; in the data active = fluorescence intensity above about 16000; inconclusive = no clear call, values can overlap the other calls
PfHsp40 yeast = rescue of PfHsp40-mediated yeast toxicity. S. cerevisiae expressing PfHsp40, growth rescue, ATP luminescence. actives 0.68% (n = 340,000). AID 504582. growth rescue, % at 12.5 µM; in the data active = growth rescue above about 28%, passing the limit was not always enough; inconclusive = no clear call, values can overlap the other calls;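 note: yeast W303a lacking pdr1 and pdr3 grown in galactose medium; growth measured after three days at 30 °C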
Numbers stand for hits. Cut-off read from the data, not from the text of the source, unless noted: active = inhibition above about 30%; inconclusive = no clear call, values can overlap the other calls; inactive = below that.

What do the screens show for `C=CCC(NC(C)c1ccccc1)c1ccco1` (stereo not drawn)?
BoNT A protease: inactive; MazEF act: inactive; Anthrax LF inh2: inactive; BoNT-F LC inh: inactive; Autofluor counter: 16630; PfHsp40 yeast: inactive

How did CCOC(=O)Cn1c(=O)oc2cc(S(=O)(=O)N(C)Cc3ccccc3)ccc21 do in these assays?
BoNT A protease: inactive; MazEF act: inactive; Anthrax LF inh2: inactive; BoNT-F LC inh: inactive; Autofluor counter: inactive; PfHsp40 yeast: inactive

Results for COc1ccc(C(C(=O)NC2CCCCC2)N(Cc2ccco2)C(=O)c2ccccn2)c(OC)c1 (stereo not drawn) ?
BoNT A protease: inactive; MazEF act: inactive; Anthrax LF inh2: inactive; BoNT-F LC inh: inactive; Autofluor counter: inactive; PfHsp40 yeast: inactive

What do the screens show for `Cc1ccc(-c2cc(C#N)c(=O)n(Cc3c(Cl)cccc3Cl)c2)cc1`?
BoNT A protease: inactive; MazEF act: 58; Anthrax LF inh2: inactive; BoNT-F LC inh: inactive; Autofluor counter: inactive; PfHsp40 yeast: inactive

Results for O=[n+]1c2c(n([O-])c3ccccc31)CCCC2 ?
BoNT A protease: inactive; MazEF act: inactive; Anthrax LF inh2: inactive; BoNT-F LC inh: inactive; Autofluor counter: 16483; PfHsp40 yeast: inactive

How did NC(=O)C1CCN(C(c2ccccc2)c2nnnn2C2CCCC2)CC1 (stereo not drawn) do in these assays?
BoNT A protease: inactive; MazEF act: inactive; Anthrax LF inh2: inactive; BoNT-F LC inh: inactive; Autofluor counter: inactive; PfHsp40 yeast: inactive

What do the screens show for `O=C1c2ccccc2NC(c2ccc(Cl)cc2Cl)N1O` (stereo not drawn)?
BoNT A protease: inactive; MazEF act: inactive; Anthrax LF inh2: inactive; BoNT-F LC inh: inactive; Autofluor counter: inactive; PfHsp40 yeast: 292

Results for CCN(CC)CCOC(=O)C1(c2ccccc2)CCCC1 ?
BoNT A protease: inactive; MazEF act: inactive; Anthrax LF inh2: inactive; BoNT-F LC inh: inactive; Autofluor counter: inactive; PfHsp40 yeast: inactive

Results for Cc1occc1C(=O)N/N=C/c1c[nH]c2ccccc12 ?
BoNT A protease: inactive; MazEF act: inactive; Anthrax LF inh2: inactive; BoNT-F LC inh: inactive; Autofluor counter: 22938; PfHsp40 yeast: inactive

How did C=CCOc1ccc(C(c2c(O)nc(SC)[nH]c2=O)c2c(O)nc(SC)[nH]c2=O)cc1 do in these assays?
MazEF act: inactive; PfHsp40 yeast: inactive

Results for COc1ccccc1OCCNC(=O)CCNS(=O)(=O)c1ccc(C)cc1 ?
BoNT A protease: inactive; MazEF act: inactive; Anthrax LF inh2: inactive; BoNT-F LC inh: inactive; Autofluor counter: inactive; PfHsp40 yeast: inactive

What do the screens show for `CSc1n[nH]c(-c2sccc2OCc2ccc(C)cc2)n1`?
BoNT A protease: inactive; MazEF act: inactive; Anthrax LF inh2: inactive; BoNT-F LC inh: inactive; Autofluor counter: inactive; PfHsp40 yeast: inactive

Results for CCOc1ccc(S(=O)(=O)NN)cc1 ?
BoNT A protease: inactive; MazEF act: 50; Anthrax LF inh2: inactive; BoNT-F LC inh: inactive; Autofluor counter: inactive; PfHsp40 yeast: inactive

What do the screens show for `NN=C1c2ccccc2C(=O)C1C(=O)C(c1ccccc1)c1ccccc1` (stereo not drawn)?
BoNT A protease: inactive; MazEF act: inactive; Anthrax LF inh2: inactive; BoNT-F LC inh: inactive; Autofluor counter: inactive; PfHsp40 yeast: inactive

What do the screens show for `CN(C)c1ccc(/C=C/C=C/c2sc3ccccc3[n+]2C)cc1`?
MazEF act: inactive; PfHsp40 yeast: 126

What do the screens show for `CCOC(=O)c1nn(-c2ccc(C)c(C)c2)cc1O`?
BoNT A protease: inactive; MazEF act: inactive; Anthrax LF inh2: inactive; BoNT-F LC inh: inactive; Autofluor counter: 23047; PfHsp40 yeast: inactive

How did CCOC(=O)C1=CN(Cc2cccc(F)c2)S(=O)(=O)N(C)C1c1ccc2ccccc2c1 (stereo not drawn) do in these assays?
BoNT A protease: inactive; MazEF act: 50; Anthrax LF inh2: inactive; BoNT-F LC inh: inactive; Autofluor counter: inactive; PfHsp40 yeast: inactive

How did COc1ccc(NS(=O)(=O)c2cccs2)c(OC)c1 do in these assays?
BoNT A protease: inactive; MazEF act: inactive; Anthrax LF inh2: inactive; BoNT-F LC inh: inactive; Autofluor counter: inactive; PfHsp40 yeast: inactive

What do the screens show for `O=C(N/N=C/c1ccc(Sc2nc3ccccc3s2)c([N+](=O)[O-])c1)c1ccccn1`?
BoNT A protease: inactive; MazEF act: 101; Anthrax LF inh2: inactive; BoNT-F LC inh: inactive; Autofluor counter: inactive; PfHsp40 yeast: inactive

What do the screens show for `CCC1(CC)NC(=O)N(CC(=O)OCC(=O)Nc2sccc2C#N)C1=O`?
BoNT A protease: inactive; MazEF act: inactive; Anthrax LF inh2: inactive; BoNT-F LC inh: inactive; Autofluor counter: inactive; PfHsp40 yeast: inactive

Results for Cc1c(C(=O)NCc2cccs2)oc2ccccc12 ?
BoNT A protease: inactive; MazEF act: inactive; Anthrax LF inh2: inactive; BoNT-F LC inh: inactive; Autofluor counter: 23183; PfHsp40 yeast: inactive

Results for Cc1cc(C)c(NC(=O)CN2CCN(C)CC2)c(C)c1 ?
BoNT A protease: inactive; MazEF act: inactive; Anthrax LF inh2: inactive; BoNT-F LC inh: inactive; Autofluor counter: inactive; PfHsp40 yeast: inactive

What do the screens show for `O=C(COC(=O)c1cc[n+]([O-])cc1)Nc1cccc(Br)c1`?
BoNT A protease: inactive; MazEF act: inactive; Anthrax LF inh2: inactive; BoNT-F LC inh: inactive; Autofluor counter: inconclusive; PfHsp40 yeast: inactive

How did COc1ccc(NC(=O)Nc2ccc3c(c2)C(=O)N([C@H](C)CO)C[C@H](C)[C@@H](CN(C)C(=O)Nc2c(C)noc2C)O3)cc1 do in these assays?
BoNT A protease: inactive; MazEF act: inactive; Anthrax LF inh2: inactive; BoNT-F LC inh: inactive; Autofluor counter: inactive; PfHsp40 yeast: inactive

What do the screens show for `COc1ccc(CNC(=O)N2CCN(c3ccccc3OC)CC2)cc1`?
BoNT A protease: inactive; MazEF act: inactive; Anthrax LF inh2: inactive; BoNT-F LC inh: inactive; Autofluor counter: inactive; PfHsp40 yeast: inactive

Results for COc1ccc(N(CC(=O)NC2CCCC2)C(=O)Cn2nnc(-c3ccc(C)cc3)n2)cc1OC ?
BoNT A protease: inactive; MazEF act: inactive; Anthrax LF inh2: inactive; BoNT-F LC inh: inactive; Autofluor counter: 16197; PfHsp40 yeast: inactive

How did CC1(C(=O)NS(=O)(=O)c2cccc(C#N)c2)CCN1C(=O)C1(c2ccc(Cl)cc2)CCC1 (stereo not drawn) do in these assays?
BoNT A protease: inactive; Anthrax LF inh2: inactive; BoNT-F LC inh: inactive; Autofluor counter: inactive

Results for COc1ccccc1CN1CCC(CNS(=O)(=O)c2cc(-c3cc(C)no3)ccc2OC)CC1 ?
BoNT A protease: inactive; MazEF act: inactive; Anthrax LF inh2: inactive; BoNT-F LC inh: inactive; Autofluor counter: inactive; PfHsp40 yeast: inactive

Results for CCOC(=O)C1CCN(Cc2cnc(NC(=O)OC)s2)CC1 ?
BoNT A protease: inconclusive; MazEF act: inactive; Anthrax LF inh2: inconclusive; BoNT-F LC inh: inconclusive; Autofluor counter: inconclusive; PfHsp40 yeast: inactive

Results for COc1cccc(C(N)c2nc(-c3cc(F)cc(F)c3)cs2)c1 (stereo not drawn) ?
BoNT A protease: inactive; Anthrax LF inh2: inactive; BoNT-F LC inh: inactive; Autofluor counter: inactive

How did CCN1C(=O)[C@H]2[C@H]3CN=C(SCC4CC4)N3[C@@](CC)(C(=O)OC)[C@H]2C1=O do in these assays?
BoNT A protease: inactive; MazEF act: inactive; Anthrax LF inh2: inactive; BoNT-F LC inh: inactive; Autofluor counter: inactive; PfHsp40 yeast: inactive
